Results published in PubChem BioAssay (Tox21).
Records with an inconclusive call do not appear. Entries that show only a call come without a potency. Values without a mark were called inactive. Calls of active or inactive are those of the source. Calls come from the whole dose curve; as a rule, active = well fitted cell-killing curve with a large enough effect in the repeat runs; inconclusive = weak or mixed curves, or effect the other way; inactive = flat fitted curve, though single readings scatter.

Experiments:
[1] = cAMP Responsive Elements (CRE) small molecule antagonists, cell-based qHTS assay: qHTS cell viability counter screen (AID 2060913); note: nearly all actives have a fitted effect of over 40% in size
Method in brief: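 CRE-bla HEK293T cells were seeded in assay medium with 10% dialyzed FBS, incubated 18 hrs at 37 C, then exposed to compounds plus 0.25 uM final NKH477 for 3 hrs. Viability was read by CellTiter-Glo luminescence after 30 min, in the same wells.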

[2] = cAMP Responsive Elements (CRE) small molecule agonists, cell-based qHTS assay: qHTS cell viability counter screen (AID 2060914); note: nearly all actives have a fitted effect of over 50% in size
Method in brief: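 Cytotoxicity was measured as ATP luminescence (CellTiter-Glo, 30 min at room temperature) in the same wells as the CRE-bla FRET read-out. HEK293T CRE-bla cells had 3 h compound exposure at 37C/5% CO2.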
Potency is the fitted concentration of half-maximal effect.

Q: With `O=C(O)C(Cl)(Cl)Cl` as the compound, how does the Potency [1] read?
A: Its Potency is “inactive”.

Q: What about the Potency [2] of the same compound?
A: The Potency was “inactive”.

Q: With `NN=C(N)N` as the compound, how does the Potency [1] read?
A: The Potency was “inactive”.

Q: What about the Potency [2] of the same compound?
A: Its Potency is “inactive”.

Q: Which Potency [1] does the source give for `CC(C)(OOC(C)(C)c1ccccc1)c1ccccc1` here?
A: The Potency was “inactive”.

Q: What about the Potency [2] of the same compound?
A: Its Potency is “inactive”.

Q: Which results are given for `CCOC(=O)Nc1cccc(OC(=O)Nc2ccccc2)c1`?
A: Potency [1]: inactive; Potency [2]: inactive

Q: What does the source list for `Clc1cccc(C(Cl)(Cl)Cl)n1`?
A: Potency [1]: inactive; Potency [2]: inactive

Q: Which Potency [1] does the source give for `CCCCCBr` here?
A: The Potency was “inactive”.

Q: And the Potency [2]?
A: Its Potency is “inactive”.

Q: Which results are given for `CCCCC#N`?
A: Potency [1]: inactive; Potency [2]: inactive

Q: With `O=c1[nH]c(=O)[nH]c(=O)[nH]1` as the compound, how does the Potency [1] read?
A: Its Potency is “inactive”.

Q: And the Potency [2]?
A: Its Potency is “inactive”.

Q: With `COS(=O)(=O)c1ccc(C)cc1` as the compound, how does the Potency [1] read?
A: The Potency was “inactive”.

Q: What about the Potency [2] of the same compound?
A: Its Potency is “inactive”.

Q: What does the source list for `N#Cc1cccnc1`?
A: Potency [1]: inactive; Potency [2]: inactive

Q: Which Potency [1] does the source give for `N#Cc1sc2c(=O)c3ccccc3c(=O)c=2sc1C#N` here?
A: The Potency was 61.1 µM (active).

Q: What about the Potency [2] of the same compound?
A: Its Potency is 54.5 µM (active).

Q: Which results are given for `O=C1C(=O)c2cccc3cccc1c23`?
A: Potency [1]: inactive; Potency [2]: inactive

Q: With `CCCCCON=O` as the compound, how does the Potency [1] read?
A: The Potency was “inactive”.

Q: And the Potency [2]?
A: The Potency was “inactive”.

Q: Which results are given for `Cc1ccc([N+](=O)[O-])[c]2c1[O][Hg]2`?
A: Potency [1]: 11.9 µM (active); Potency [2]: 18.8 µM (active)

Q: For `CCOC(=O)c1ccccc1C(=O)OCC`, which Potency [1] is on record?
A: The Potency was “inactive”.

Q: What about the Potency [2] of the same compound?
A: Its Potency is “inactive”.

Q: With `O=C1C=CC(=O)C=C1` as the compound, how does the Potency [1] read?
A: The Potency was “inactive”.

Q: What about the Potency [2] of the same compound?
A: Its Potency is “inactive”.

Q: Which results are given for `COCC(=O)N(c1c(C)cccc1C)C(C)C(=O)OC` (stereo unspecified)?
A: Potency [1]: inactive; Potency [2]: inactive

Q: For `CC#C[C@]1(O)CC[C@H]2[C@@H]3C[C@H](C)C4=CC(=O)CC[C@]4(C)[C@H]3CC[C@@]21C`, which Potency [1] is on record?
A: Its Potency is “inactive”.

Q: What about the Potency [2] of the same compound?
A: Its Potency is “inactive”.

Q: For `CCC(Br)(CC)C(=O)NC(N)=O`, which Potency [1] is on record?
A: Its Potency is “inactive”.

Q: And the Potency [2]?
A: The Potency was “inactive”.

Q: Which Potency [1] does the source give for `CC(=O)C(Cl)C(=O)N(C)C` (stereo unspecified) here?
A: The Potency was “inactive”.

Q: And the Potency [2]?
A: The Potency was “inactive”.

Q: Which results are given for `CN1C[C@H](C(=O)N[C@]2(C)O[C@@]3(O)[C@@H]4CCCN4C(=O)[C@H](Cc4ccccc4)N3C2=O)C=C2c3cccc4[nH]cc(c34)C[C@H]21`?
A: Potency [1]: inactive; Potency [2]: inactive

Q: For `COc1nc(NC(C)C)nc(NC(C)C)n1`, which Potency [1] is on record?
A: Its Potency is “inactive”.

Q: And the Potency [2]?
A: Its Potency is “inactive”.

Q: What does the source list for `O=c1[nH]c2ccccc2n1C1CCNCC1`?
A: Potency [1]: inactive; Potency [2]: 0.266 µM (active)

Q: Which results are given for `N#CN`?
A: Potency [1]: inactive; Potency [2]: inactive

Q: Which results are given for `COP(=S)(OC)Oc1ccc([N+](=O)[O-])c(C)c1`?
A: Potency [1]: inactive; Potency [2]: inactive

Q: Which Potency [1] does the source give for `N#Cc1ccccc1Cl` here?
A: Its Potency is “inactive”.

Q: What about the Potency [2] of the same compound?
A: The Potency was “inactive”.

Q: Which Potency [1] does the source give for `Oc1cccc(-c2ccccc2)c1` here?
A: The Potency was “inactive”.

Q: And the Potency [2]?
A: Its Potency is “inactive”.

Q: Which Potency [1] does the source give for `N#CC(Br)(Br)C(N)=O` here?
A: The Potency was “inactive”.

Q: What about the Potency [2] of the same compound?
A: Its Potency is “inactive”.

Q: What does the source list for `O=CNC(N1CCN(C(NC=O)C(Cl)(Cl)Cl)CC1)C(Cl)(Cl)Cl` (stereo unspecified)?
A: Potency [1]: inactive; Potency [2]: inactive

Q: What does the source list for `C[CH2][Hg][N]1C(=O)C2C(C1=O)C1(Cl)C(Cl)=C(Cl)C2(Cl)C1(Cl)Cl` (stereo unspecified)?
A: viability change, negative = cytotoxic [1]: -25.3% [at 18.9 µM]; activity change, negative = cytotoxicity [2]: 14.8% [at 18.9 µM]

Q: Which results are given for `CCCCN(N=O)C(=N)N[N+](=O)[O-]`?
A: Potency [1]: inactive; Potency [2]: inactive

Q: What does the source list for `Cc1c(COC(=O)[C@@H]2[C@H](/C=C(\Cl)C(F)(F)F)C2(C)C)cccc1-c1ccccc1`?
A: Potency [1]: inactive; Potency [2]: inactive

Q: Which results are given for `NC(=O)C(Cl)(Cl)Cl`?
A: Potency [1]: inactive; Potency [2]: inactive

Q: Which Potency [1] does the source give for `Oc1cc(Cl)ccc1Cl` here?
A: Its Potency is “inactive”.

Q: And the Potency [2]?
A: Its Potency is “inactive”.

Q: With `CCCCC(CC)C(=O)Cl` (stereo unspecified) as the compound, how does the Potency [1] read?
A: Its Potency is “inactive”.

Q: What about the Potency [2] of the same compound?
A: Its Potency is “inactive”.

Q: Which results are given for `[Cl-].[Cl-].[Sn+2]`?
A: Potency [1]: inactive; Potency [2]: inactive

Q: With `BrCCc1ccccc1` as the compound, how does the Potency [1] read?
A: The Potency was “inactive”.

Q: What about the Potency [2] of the same compound?
A: Its Potency is “inactive”.

Q: For `CCCC[N+](CCCC)(CCCC)CCCC`, which Potency [1] is on record?
A: The Potency was “inactive”.

Q: What about the Potency [2] of the same compound?
A: Its Potency is “inactive”.

Q: With `O=S1(=O)OC(c2cc(Br)c(O)c(Br)c2)(c2cc(Br)c(O)c(Br)c2)c2ccccc21` as the compound, how does the Potency [1] read?
A: The Potency was “inactive”.

Q: What about the Potency [2] of the same compound?
A: The Potency was “inactive”.

Q: Which Potency [1] does the source give for `COP(=S)(OC)Oc1ccc([N+](=O)[O-])cc1` here?
A: The Potency was “inactive”.

Q: And the Potency [2]?
A: The Potency was “inactive”.

Q: With `CC(Cl)Cl` as the compound, how does the Potency [1] read?
A: Its Potency is “inactive”.

Q: And the Potency [2]?
A: The Potency was “inactive”.

Q: Which Potency [1] does the source give for `CCc1cccc(C)c1N(C(=O)CCl)C(C)COC` (stereo unspecified) here?
A: Its Potency is “inactive”.

Q: And the Potency [2]?
A: Its Potency is “inactive”.

Q: With `ClC1=C(Cl)[C@]2(Cl)[C@H]3[C@H]([C@H]4C=C[C@H]3C4)[C@@]1(Cl)C2(Cl)Cl` as the compound, how does the Potency [1] read?
A: Its Potency is “inactive”.

Q: What about the Potency [2] of the same compound?
A: Its Potency is “inactive”.

Q: Which Potency [1] does the source give for `Nc1c(Cl)c(Cl)nc(C(=O)O)c1Cl` here?
A: The Potency was “inactive”.

Q: And the Potency [2]?
A: The Potency was “inactive”.

Q: For `OCCOCCO`, which Potency [1] is on record?
A: Its Potency is “inactive”.

Q: And the Potency [2]?
A: The Potency was “inactive”.

Q: With `O=C(O)C(O)C(O)C(=O)O` (stereo unspecified) as the compound, how does the Potency [1] read?
A: Its Potency is “inactive”.

Q: And the Potency [2]?
A: Its Potency is “inactive”.

Q: Which Potency [1] does the source give for `S=C1NCCN1` here?
A: Its Potency is “inactive”.

Q: What about the Potency [2] of the same compound?
A: Its Potency is “inactive”.

Q: With `C[As+](C)(C)CC(=O)[O-]` as the compound, how does the Potency [1] read?
A: Its Potency is “inactive”.

Q: And the Potency [2]?
A: Its Potency is “inactive”.

Q: With `CC(=O)O` as the compound, how does the Potency [1] read?
A: Its Potency is “inactive”.

Q: And the Potency [2]?
A: The Potency was “inactive”.

Q: For `O=C(O)C(Br)Br`, which Potency [1] is on record?
A: The Potency was “inactive”.

Q: What about the Potency [2] of the same compound?
A: Its Potency is “inactive”.

Q: With `Cc1ccc(C)c2ccccc12` as the compound, how does the Potency [1] read?
A: The Potency was “inactive”.

Q: What about the Potency [2] of the same compound?
A: Its Potency is “inactive”.

Q: Which results are given for `COc1ccc2c3c1O[C@H]1[C@H](O)CC[C@H]4[C@@H](C2)N(C)CC[C@@]341`?
A: Potency [1]: inactive; Potency [2]: inactive

Q: Which Potency [1] does the source give for `Cc1cc(Cl)ccc1OC(C)C(=O)O` (stereo unspecified) here?
A: The Potency was “inactive”.

Q: What about the Potency [2] of the same compound?
A: Its Potency is “inactive”.

Q: With `C=CC(=O)OCCCCOC(=O)C=C` as the compound, how does the Potency [1] read?
A: Its Potency is “inactive”.

Q: And the Potency [2]?
A: The Potency was “inactive”.

Q: Which results are given for `BrCC(Br)C1CCC(Br)C(Br)C1` (stereo unspecified)?
A: Potency [1]: inactive; Potency [2]: inactive

Q: Which Potency [1] does the source give for `O=C/C(Cl)=C(/Cl)C(=O)O` here?
A: The Potency was “inactive”.

Q: And the Potency [2]?
A: Its Potency is “inactive”.

Q: Which Potency [1] does the source give for `CC(C)(C)N(NC(=O)c1ccc(Cl)cc1)C(=O)c1ccccc1` here?
A: The Potency was “inactive”.

Q: What about the Potency [2] of the same compound?
A: Its Potency is “inactive”.

Q: What does the source list for `O=C(O)C1(c2ccc3c(c2)OC[C@H](Cc2ccc(-c4ccccc4)cc2)[C@H]3O)CCCC1`?
A: Potency [1]: inactive; Potency [2]: inactive

Q: With `CCOP(=S)(OCC)SCSc1ccc(Cl)cc1` as the compound, how does the Potency [1] read?
A: The Potency was “inactive”.

Q: What about the Potency [2] of the same compound?
A: The Potency was “inactive”.

Q: For `CCCSP(=S)(OCC)Oc1ccc(Cl)cc1Cl` (stereo unspecified), which Potency [1] is on record?
A: Its Potency is “inactive”.

Q: And the Potency [2]?
A: Its Potency is “inactive”.

Q: Which Potency [1] does the source give for `COC(=O)N(C(=O)N1CO[C@@]2(C(=O)OC)Cc3cc(Cl)ccc3C2=N1)c1ccc(OC(F)(F)F)cc1` here?
A: The Potency was “inactive”.

Q: What about the Potency [2] of the same compound?
A: The Potency was “inactive”.

Q: What does the source list for `CCNc1nc(Cl)nc(NCC)n1`?
A: Potency [1]: inactive; Potency [2]: inactive

Q: Which results are given for `O=C/C=C/c1ccco1`?
A: Potency [1]: inactive; Potency [2]: inactive
